# Data published in PubChem BioAssay AID504834 (National Center for Advancing Translational Sciences (NCATS), 2011).
# Hit rate of the full screen: of about 320,000 compounds, about 22,000 (6.9%) were called active. Entries that show only a call come without a potency. Roughly 27% stayed inconclusive and do not appear here. Calls follow the shape of the dose curve; as a rule, active = well fitted inhibition curve with a large enough effect; inconclusive = small, poorly fitted or top-dose-only effect, or another doubt; inactive = no such curve, though single readings can be large or run the other way. Many of the other results were omitted from the sample, so actives are more common in it than they were.
# Assay: Primary qHTS for delayed death inhibitors of the malarial parasite plastid, 96 hour incubation
# Details: P. falciparum luciferase reporter growth; series mostly up to 28.7 µM
# Outline: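 Infected RBCs, 2% Hct / 0.05% parasitemia final; luciferase-reporter P. falciparum; cpd 96 h, 37 C, 5% CO2; luciferase detection reagent; luminescence.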
# Potency is read from the fitted curve at half-maximal effect.
row,Structure (SMILES),Potency
1,Cc1cccc(NC(=O)Nc2ccc(OCc3ccccc3)cc2)n1,inactive
2,CCOC(=O)C1(Cc2ccc(O)cc2)NC(c2ccccc2F)C2C(=O)N(C)C(=O)C21 (stereo not drawn),inactive
3,O=C(Cc1cccs1)N/N=C/c1ccc(OCc2ccccc2)cc1,11.7 µM (active)
4,C[C@@H](NC(=O)c1nc[nH]c1C(=O)N1CCN(C(=O)OC(C)(C)C)CC1)c1ccccc1,inactive
5,O=C(O)Cn1c(Cc2ccccc2)nc2ccccc21,inactive
6,Cc1ccc(SCCC(=O)NCc2ccccn2)cc1,inactive
7,CN(Cc1ccccc1)C(=O)CCc1ccccc1,inactive
8,CCN(CC(=O)Nc1c(F)cccc1F)C(=O)c1ccc(-c2ccccc2)cc1,inactive
9,CCCNC(=O)OC[C@H]1O[C@H](CCO/N=C/[C@@H](NS(=O)(=O)c2ccc(C)cc2)[C@H](C)/C=C/CC(=O)OC)C=C[C@@H]1Oc1ccc(OC)cc1,7.38 µM (active)
10,Cc1ccc(NC2CCCN(C(=O)CCc3cn[nH]c3)C2)cc1C (stereo not drawn),inactive
11,O=C(c1ccccc1)c1ccc(OCC(O)CN2CCCC2)cc1 (stereo not drawn),inactive
12,COC(=O)c1ccccc1NC(=O)CSc1nc2c(c(=O)[nH]1)CCC2,inactive
13,Cc1ccc(OCC(=O)Nc2ccc(S(=O)(=O)Nc3ccccn3)cc2)cc1,inactive
14,O=C(Nc1cccc(S(=O)(=O)NC2=NCCC2)c1)C1CCCCC1,inactive
15,O=C(OCC(=O)N1CCOCC1)c1ccc(N2CCOCC2)c([N+](=O)[O-])c1,inactive
16,CCCC(=O)Nc1ncnc2c1ncn2[C@@H]1O[C@@H]2OP(=O)(O)OC[C@H]2[C@H]1OC(=O)CCC,inactive
17,c1ccc(-c2cc(-c3nnc4sc(-c5ccccn5)nn34)[nH]n2)cc1,inactive
18,CCCn1nnc2sc3c(c2c1=O)CCC(C)C3 (stereo not drawn),11.7 µM (active)
19,CCOc1ccc(NC(=O)COc2ccc(S(=O)(=O)N3CCCC3)cc2)cc1,inactive
20,CC(=O)N1CCN(C(=O)c2cc(-c3ccc(C)o3)nc3ccccc23)CC1,inactive
21,CCCCCCCN=C(C)c1ccccc1O,inactive

row,Structure (SMILES),Potency
1,CCOc1ccccc1-c1nc(CN2CCC(C(=O)N3CCOCC3)CC2)c(C)o1,11.7 µM (active)
2,CCn1c(=O)c(=O)n(CC)c2cc(S(=O)(=O)N3CCc4ccccc43)ccc21,13.1 µM (active)
3,C[n+]1ccc(C(=O)NCc2ccccc2)cc1,inactive
4,S=C(NCCCc1ccccc1)Nc1ccc(Br)cc1,inactive
5,COc1cccc(/C=C2\Sc3ccc(C(=O)NCC4CCCO4)cc3N(C)C2=O)c1 (stereo not drawn),inactive
6,O=C(NCc1ccccc1)C(c1ccco1)N(C(=O)c1csnn1)c1ccccc1F (stereo not drawn),inactive
7,O=C1/C(=C/c2ccc3c(c2)OCO3)Oc2cc(OCC(=O)N3CC(O)C[C@H]3C(=O)O)ccc21 (stereo partly drawn),inactive
8,CCOc1c(OC)cccc1C(=O)NCC1(c2ccccc2)CCCC1,inactive
9,O=[N+]([O-])c1ccc2nc(-c3ccccn3)[nH]c2c1,inactive
10,O=C(c1ccc(Cl)c(S(=O)(=O)N2CCCCC2)c1)N1CCCCCC1,inactive
11,CC1CCCCC1NC(=O)c1cc(=O)[nH]c2ccccc12 (stereo not drawn),inactive
12,Cc1ccc(CN2CC(C(=O)N3CCN(S(=O)(=O)c4ccccc4)CC3)CC2=O)cc1 (stereo not drawn),inactive
13,O=C(NCc1ccccc1Cl)C1CCN(c2ncnc3c2nc2n3CCCCC2)CC1,inactive
14,Oc1ccc(C2Nc3cccc4cccc(c34)N2)cc1,10.4 µM (active)
15,COc1cc(S(=O)(=O)N2CCN=C2c2ccccc2)ccc1Cl,inactive
16,CN(CC(=O)NCCc1ccc(F)cc1)CC(=O)Nc1ccc(F)c(F)c1F,inactive
17,CC(=O)N(C)c1ccc(NC(=O)C(F)(F)F)cc1,inactive
18,O=C(Nc1cccnc1)c1cc([N+](=O)[O-])ccc1Cl,inactive
19,Cn1cnc2c1c(=O)n(Cc1c(Cl)cccc1Cl)c(=O)n2C,inactive
20,COc1ccccc1OCCOc1ccc(/C=C2\C(=N)N3N=C(C)SC3=NC2=O)cc1,inactive
21,Cc1nn(CCOc2ccc(Br)cc2)c(C)c1[N+](=O)[O-],13.1 µM (active)

row,Structure (SMILES),Potency
1,COc1cccc(NC(=S)NCc2ccccn2)c1,inactive
2,Cc1ccc(CNS(=O)(=O)CCNC(=O)c2ccccc2)cc1,inactive
3,FCOC(C(F)(F)F)C(F)(F)F,inactive
4,CC1CCCCN1S(=O)(=O)CCNC(=O)c1ccccc1 (stereo not drawn),inactive
5,CCOc1ccccc1OCCCNCc1ccccc1,inactive
6,Cc1cc(C)cc(Oc2nc3c(C)cccn3c(=O)c2/C=C(\C#N)C(=O)NC2CCS(=O)(=O)C2)c1 (stereo not drawn),11.7 µM (active)
7,CCCCn1c(N)c(N(CCC(C)C)C(=O)c2ccc([N+](=O)[O-])o2)c(=O)[nH]c1=O,inactive
8,Cc1ccc2occ(/C=N/NC(=O)c3ccccc3C)c(=O)c2c1,11.7 µM (active)
9,CC(=O)c1ccc(S(=O)(=O)N2CCN(C(=O)/C=C/c3ccc4ccccc4n3)CC2)cc1,5.22 µM (active)
10,CCCn1c(=O)c(C(=O)Nc2cc(C)ccn2)c(O)c2ccccc21,inactive
11,O=C(c1ccccc1)N1CCN(C(=O)c2cc3nc(-c4ccccc4)cc(C(F)(F)F)n3n2)CC1,inactive
12,CCOc1ccc(CN2CCN(Cc3ccc4cc(F)ccc4n3)CC2CCO)cc1 (stereo not drawn),13.1 µM (active)
13,Cc1nc(N)sc1N=Nc1c(C)n(C)n(-c2ccccc2)c1=O,inactive
14,Cc1ccc(C(=O)NCC(=O)OCC(=O)Nc2cccc(S(=O)(=O)N3CCCC3)c2)cc1C,inactive
15,O=C1CCN(CCc2ccccc2)CCN1CCOc1ccccc1,inactive
16,CN1/C(=c2/s/c(=C3/C(=O)N(c4ccccc4)NC3=Nc3ccccc3)n(C)c2=O)C(C)(C)c2ccccc21,11.7 µM (active)
17,COc1ccc(NC2CCCN(C(=O)c3ccncc3)C2)cc1 (stereo not drawn),inactive
18,O=C(Nc1ccccc1C(=O)O)c1ccc(N2C(=O)C3CC=CCC3C2=O)cc1 (stereo not drawn),inactive
19,CC(=O)Nc1nc2ccccc2n1Cc1ccc(C)cc1,inactive
20,COc1ccc(CNC(=O)CNC(=O)c2sc3ccccc3c2Cl)cc1OC,inactive
21,CC1CCC(NS(=O)(=O)c2ccc3c(c2)CC(=O)N3)CC1 (stereo not drawn),inactive
